# In PubChem BioAssay AID1851 (National Center for Advancing Translational Sciences (NCATS), 2009):
# The whole screen tested about 16,000 compounds, of which about 5,700 (36%) were called active. About 24% were inconclusive and are not listed. The list shows a part of the results. Values without a mark were called inactive. The call rests on the fitted dose curve; in most records, active means well fitted curve in the direction sought with a large enough effect; inconclusive means small, poorly fitted or top-dose-only effect, or effect the other way; inactive means no such curve, though single readings can be large or run the other way.
# Target: Cytochrome P450 1A2 (Homo sapiens) (UniProt P05177)
# Sequence (P05177 whole entry, looked up): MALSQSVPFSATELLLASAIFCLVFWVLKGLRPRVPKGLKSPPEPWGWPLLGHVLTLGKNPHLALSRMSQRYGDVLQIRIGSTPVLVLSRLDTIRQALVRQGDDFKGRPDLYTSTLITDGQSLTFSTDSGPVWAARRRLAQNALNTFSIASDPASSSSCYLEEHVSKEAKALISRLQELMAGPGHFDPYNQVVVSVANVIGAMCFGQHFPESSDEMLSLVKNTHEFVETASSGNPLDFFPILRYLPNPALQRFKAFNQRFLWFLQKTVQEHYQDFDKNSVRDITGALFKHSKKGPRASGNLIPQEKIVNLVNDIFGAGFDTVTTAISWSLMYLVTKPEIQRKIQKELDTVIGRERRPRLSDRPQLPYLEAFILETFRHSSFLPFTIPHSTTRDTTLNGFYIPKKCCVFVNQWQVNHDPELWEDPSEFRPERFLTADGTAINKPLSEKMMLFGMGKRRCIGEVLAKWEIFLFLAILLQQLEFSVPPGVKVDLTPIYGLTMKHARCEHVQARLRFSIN
# Experiment: Cytochrome panel assay with activity outcomes
# Settings: recombinant CYP, pro-luciferin dealkylation, luminescence, p450-cyp1a2; series mostly up to 57.1 µM
# On the % scale 0 is the no-effect control and ±100 the full control effect.
Compound,AC50,"activity, negative = inhibition"
COc1ccc(-n2c(=O)c(C)nc3cnc(OC)nc32)cc1,inactive,–
C/C(CCC(=O)OC[C@@H]1O[C@H](C#Cc2ccccc2)C=C[C@@H]1Oc1ccc(C)cc1)=N/OC[C@@H](O)[C@H]1O[C@H]2OC(C)(C)O[C@H]2[C@@H]1O,–,2.38% [at 11.4 µM]
CC(C)NC(=O)N1CC[C@@]2(CCCN(C(=O)c3cc(C(F)(F)F)cc(C(F)(F)F)c3)C2)C1,inactive,–
C=CCNc1nc(SCC=C)nc2ccsc12,0.501 µM (active),–
CCN(CC)C(=O)Cn1cc(/C=C(\C#N)C(=O)N2CCN(c3ccccc3)CC2)c2ccccc21,inactive,–
CCn1c(SCC(=O)Nc2ccccc2C(=O)OC)nnc1-c1ccc(N)cc1,14.1 µM (active),–
CCOc1ccc(-n2c(SCC(=O)Nc3ccccc3C)n[nH]c2=O)cc1,inactive,–
COc1ccc2[nH]cc(CCNc3ccnc(-c4ccc5c(c4)OCO5)n3)c2c1,0.631 µM (active),–
Cc1cc(C(=O)C(=O)NC(C)C)c(C)n1-c1ccc([N+](=O)[O-])cc1,inactive,–
COc1ccccc1-c1nccc(NCc2ccccc2)n1,2.51 µM (active),–
Cc1ccc(SCc2nnc(NC(=O)c3ccccc3)s2)cc1,inactive,–
FC(F)(F)c1ccccc1-c1nc(NC2CC2)c2ccccc2n1,0.398 µM (active),–
[N-]=[N+]=NC[C@@H]1O[C@@H](n2cnc3c(N)ncnc32)[C@@H]2O[C@@H]21,–,-13.8% [at 11.4 µM]
CC(C)(C)n1ncc2c(=O)n(CC(=O)NCc3ccccc3Cl)cnc21,inactive,–
CC(=O)Nc1ccc(Nc2ncnc3c2cnn3-c2ccccc2)cc1,inactive,–
O=C(c1cnccn1)N1CCC[C@@]2(CCN(Cc3cc(C(F)(F)F)cc(C(F)(F)F)c3)C2)C1,inactive,–
Clc1ccc(C=Nc2ccc3c(c2)Cc2ccccc2-3)c(Cl)c1,0.794 µM (active),–
CCOC(=O)Cc1csc(NC(=O)c2ccc(Cl)nc2)n1,10 µM (active),–
O=C(c1cnccn1)N1CCC[C@@]2(CCN(c3cccc(-c4ccccc4)c3)C2)C1,25.1 µM (active),–
CCn1c(SCC(=O)NC2CCCCC2)nc2c(c1=O)SC(C)C2 (centres undefined),14.1 µM (active),–

Compound,AC50,"activity, negative = inhibition"
CN(C)c1ncc2ncc(=O)n(C)c2n1,6.31 µM (active),–
CN(C)c1ncc2nc(-c3ccccc3)c(=O)n(CCC#N)c2n1,1.58 µM (active),–
CO[C@]1(NC(=O)[C@H](C(=O)O)c2ccc(O)cc2)C(=O)N2C(C(=O)O)=C(CSc3nnnn3C)CO[C@H]21,inactive,–
COc1ccc(-n2c(=O)c(C)nc3cnc(Nc4cccc(OC)c4)nc32)cc1,15.8 µM (active),–
COc1ccc(-c2nnn(Cc3nc(N)nc(N4CCOCC4)n3)n2)cc1OC,inactive,–
CCC1(c2ccccc2)C(=O)NCNC1=O,–,-3.29% [at 25.6 µM]
CCC(C)NS(=O)(=O)c1ccc(NC(=O)CCC2CCCCC2)cc1 (centres undefined),inactive,–
c1cc2c(cc1C(N1CCNCC1)N1CCNCC1)OCO2,–,-3.03% [at 2.29 µM]
N#Cc1c(NC(=O)C2CC(c3ccccc3Cl)=NO2)sc2c1CCC2 (centres undefined),3.55 µM (active),–
CCOC(=O)CN1C(=O)Nc2ccc(Br)cc2C1c1ccccc1 (centres undefined),3.16 µM (active),–
CC1(C)CC(=O)C2=C(C1)N(c1ccc(F)cc1)C(N)=C(C#N)C2c1cccs1 (centres undefined),inactive,–
c1nc(NC2CCNCC2)c2cc(-c3ccoc3)ccc2n1,25.1 µM (active),–
Cc1nc2cnc(N3CCNCC3)nc2n(Cc2cccs2)c1=O,0.631 µM (active),–
O=c1c(-c2ccccc2)nc2cnc(N3CCOCC3)nc2n1C1CC1,3.16 µM (active),–
Cc1cc(C)c2c(N=NN(C)C)[nH]nc2n1,2.24 µM (active),–
CC1(C)[C@@H]2CC[C@]1(C)[C@@H](OC(=O)/C=C\c1ccccc1)C2,–,-3.39% [at 2.29 µM]
O=C(NCCCN1CCCC1=O)c1ccc(CNS(=O)(=O)c2ccc(F)cc2)cc1,inactive,–
C/C(CC(=O)NCCCN1CCOCC1)=N\NC(=O)COc1ccc(Cl)cc1,2.51 µM (active),–
O=C(N/N=C/c1ccc([N+](=O)[O-])s1)c1ccccc1Br,15.8 µM (active),–
C[C@@]12CCC(=O)C=C1CC[C@H]1[C@H]3CC[C@](O)(C(=O)CO)[C@]3(C)CC(=O)[C@@H]12,inactive,–

Compound,AC50,"activity, negative = inhibition"
COCCCNC(=O)c1c(N)n(/N=C/c2ccccn2)c2nc3ccccc3nc12,2 µM (active),–
COc1cc(N)c(Cl)cc1C(=O)CCC1CCN(CCNS(C)(=O)=O)CC1,inactive,–
O=C(Nc1cccc(F)c1)N1CCCC2(CCN(C(=O)c3cnccn3)CC2)C1,inactive,–
CN(CCc1ccccn1)c1ccc2c(c1)C(=O)c1ccccc1-2,0.158 µM (active),–
Cc1cccc(CNc2ncnc3ccc(-c4c(C)noc4C)cc23)c1,5.01 µM (active),–
CN(C)/N=N\c1nc[nH]c1C(N)=O,inactive,–
CCN1C(=O)C=CC1=O,inactive,–
COc1cc(NC(=S)Nc2ccc(S(=O)(=O)N3CCOCC3)cc2)cc(OC)c1OC,2.51 µM (active),–
CCOC(=O)c1cn(-c2nc(-c3ccc(Cl)cc3)cs2)c2c(F)c(N3CC(C)OC(C)C3)c(F)cc2c1=O (centres undefined),inactive,–
CCCCCCCCOC1OC(CO)C(O)C(O)C1NC(C)=O (centres undefined),inactive,–
Clc1ccccc1-c1nc(Nc2ccncc2)c2ccccc2n1,0.501 µM (active),–
CCSc1nc2sc3c(c2c(=O)[nH]1)CC(C)(CC)OC3 (centres undefined),inactive,–
O=C(Nc1ccc(Cl)cc1)OCc1cc(-c2ccccc2Cl)on1,0.447 µM (active),–
C[N+](C)(C)CCCCCC[N+](C)(C)C,inactive,–
COc1ncc2nc(-c3ccc(Cl)cc3)c(=O)n(-c3ccccc3)c2n1,1.58 µM (active),–
Cc1noc(C)c1-c1nc(NCCN2CCOCC2)c2ccccc2n1,2.51 µM (active),–
O=C(NCc1cccnc1)[C@@H]1[C@@H](C(=O)O)[C@H]2CC[C@@H]1O2,–,-11% [at 11.4 µM]
c1cn(-c2ccnc(-c3ccc4c(c3)OCO4)n2)cn1,0.0251 µM (active),–
CO[C@@H]1COC(=O)CC=C[C@@H](C)[C@@H]2C=C[C@H](O)[C@@H](COC(=O)[C@H](C)NC(=O)CC=C[C@H]1C)O2,–,-7.89% [at 11.4 µM]
